Compound activity from PubChem.
Mtb betalactam: beta-lactam sensitization of Mtb H37Rv. M. tuberculosis H37Rv growth with meropenem, percent inhibition. inhibition, % at 25 µM. 330,000 compounds, 0.27% hits; call rule not given here;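 also: growth measured after seven days incubation then overnight dye step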
RecA splice inh: Mtb RecA intein splicing inhibition. cell-free RecA intein splicing, fluorescence. inhibition, % (concentration not given with the values). 290,000 compounds, 0.75% hits; in the data active = inhibition above about 30%
Rv3671c protease: inhibitors of M. tuberculosis serine protease Rv3671c; P9WHR9; inhibition, % at 5.96 µM; 320,000 compounds, 0.048% hits; in the data active = inhibition above about 38%;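 also: extracellular domain of Rv3671c used as enzyme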
Mtb FBA inh: inhibitors of M. tuberculosis fructose-bisphosphate aldolase; purified M. tuberculosis FBA, fluorescence read-out; inhibition, % at 1 µM; 360,000 compounds, 2.3% hits; AID 588726
Target sequence (P9WQA3 whole entry, looked up): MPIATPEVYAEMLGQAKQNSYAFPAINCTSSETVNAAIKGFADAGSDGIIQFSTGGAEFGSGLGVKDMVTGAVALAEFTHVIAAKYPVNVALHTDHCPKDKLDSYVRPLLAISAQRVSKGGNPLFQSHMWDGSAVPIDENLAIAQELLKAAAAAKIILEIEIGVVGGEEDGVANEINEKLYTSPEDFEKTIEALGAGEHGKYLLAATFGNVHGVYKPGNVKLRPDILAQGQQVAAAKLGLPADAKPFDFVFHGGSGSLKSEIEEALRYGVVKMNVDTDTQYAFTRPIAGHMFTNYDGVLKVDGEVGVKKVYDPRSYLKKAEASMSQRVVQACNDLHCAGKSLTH
UGM FP inh: Mtb UDP-galactopyranose mutase inhibition; purified UGM, fluorescence polarization probe displacement; inhibition, % at 10 µM; 320,000 compounds, 0.06% hits; in the data active = inhibition above about 10%, passing the limit was not always enough
GDH-TPI counter-1: inhibits GDH-TPI coupling enzymes, artifact for Mtb FBA screen. AID 588335. inhibition, % at 4.8 µM. GDH-TPI coupled enzyme counterscreen, NADH absorbance. 360,000 compounds, 1.2% hits; in the data active = inhibition above about 30%
Mtb FBA confirm: Mtb FBA inhibition, confirmed; 5,600 compounds, 78% hits; purified M. tuberculosis FBA, fluorescence read-out; AID 651616; inhibition, % at 1 µM; shares compounds with Mtb FBA inh
GDH-TPI counter-2: GDH-TPI inhibition counter-screen for FBA inhibitors. shares compounds with Mtb FBA inh. GDH-TPI coupled enzyme counterscreen, fluorescence. inhibition, % at 1 µM. 5,600 compounds, 81% hits. AID 652141; in the data active = inhibition above about 10%
Large screens that a line does not name were inactive (follow-up assays come after a bar, where shown). Compounds with a hit are over-represented: about 4% of the library has one in this group of screens. Rule as the data show it, unless noted: active = inhibition above about 27%; inactive = the rest.

CN(C)CCNS(=O)(=O)c1ccc2c3c(cccc13)C(=O)N2	Mtb FBA inh 43 | Mtb FBA confirm inactive | GDH-TPI counter-2 inactive
COc1cc2[nH]c3c(N4CCC(C(N)=O)CC4)ncnc3c2cc1OC	none (no result: Mtb FBA inh, GDH-TPI counter-1)
COc1ccc(/C=N/c2oc(-c3ccccc3)cc2C#N)cc1	none
COc1ccccc1NC(=S)NNC(=O)c1c(Cl)c(C)nn1C	none
COc1ccc(CCNc2ncnc3c2c(C)c(C)n3CCO)cc1OC	none
O=C(COc1ccccc1F)Nc1nnc(-c2ccncc2)s1	none
O=C(CC1SC(N2CCOCC2)=NC1=O)Nc1ccccc1Cl (configuration not stated)	none (no result: RecA splice inh)
O=C(O)COc1ccc(-c2nc(-c3ccccc3)c(-c3ccccc3)[nH]2)cc1	Mtb FBA inh 97.8 | Mtb FBA confirm 85.9 | GDH-TPI counter-2 73.2
N#Cc1ccc(-c2ccc(OCC(O)CN3CCOCC3)cc2)cc1 (configuration not stated)	Mtb FBA inh 40 | Mtb FBA confirm inactive | GDH-TPI counter-2 inactive
COc1ccc(-c2cc(C(=O)NCc3ccco3)c3ccccc3n2)cc1	Mtb FBA inh 28 | GDH-TPI counter-2 active
O=C(Nc1cccc2ccccc12)N1Cc2ccccc2-n2nncc2C1	Mtb FBA inh 30 (no result: Mtb betalactam, RecA splice inh, Rv3671c protease, UGM FP inh) | Mtb FBA confirm 133 | GDH-TPI counter-2 91
O=C(O)COc1ccccc1-c1nc(-c2ccccc2)c(-c2ccccc2)[nH]1	Mtb FBA inh 87.9 | Mtb FBA confirm 53.5 | GDH-TPI counter-2 29.5
CCOC(=O)N1CCN(C(=O)COc2ccc3c(c2)C(=O)CC2(CCN(C(C)=O)CC2)O3)CC1	Mtb FBA inh 63.4 | Mtb FBA confirm 138.8 | GDH-TPI counter-2 120.5
COc1cc(C#Cc2c(-c3cncn3C)n(C)c3ccc(-c4ccc(OC)c(OC)c4)cc23)cc(OC)c1	none (no result: RecA splice inh)
CCCCN(C)C(=O)c1cc2cc3cc(OC)ccc3nc2o1	Mtb FBA inh 73.7 | Mtb FBA confirm 166.4 | GDH-TPI counter-2 126.6
Cc1ccc2cc3cc(C(=O)NCCCN4CC(C)CC(C)C4)oc3nc2c1 (configuration not stated)	Mtb FBA inh 85 | Mtb FBA confirm 56 | GDH-TPI counter-2 36
CCCc1cc(=O)[nH]c(SCC(=O)Nc2sc3c(c2C#N)CCC(C)C3)n1 (configuration not stated)	Mtb FBA inh 37 | Mtb FBA confirm 99 | GDH-TPI counter-2 73
O=[N+]([O-])c1ccc(Nc2c3ccccc3nc3ccccc23)cc1	Mtb FBA inh 50.9 (no result: Mtb betalactam, Rv3671c protease, UGM FP inh) | Mtb FBA confirm 100.6 | GDH-TPI counter-2 83.7
COC(=O)c1ccc(Cn2cnc3cnccc32)cc1	none
O=C(c1ccc(Cl)c(S(=O)(=O)N2CCCCCC2)c1)N1CCCC(C(F)(F)F)C1 (configuration not stated)	Mtb FBA inh 45 | Mtb FBA confirm 65 | GDH-TPI counter-2 46
Cn1c(=O)[nH]c(=O)c2c1nc(N/N=C/c1cccnc1)n2Cc1ccc(Cl)cc1	none (no result: RecA splice inh)
COc1ccc(C2C3=C(CC(C)(C)CC3=O)Nc3nc(C)nn32)cc1OC (configuration not stated)	Mtb FBA inh 36 | Mtb FBA confirm active | GDH-TPI counter-2 active
Nc1ccc(Oc2cc(N)cc(Oc3ccccc3)c2)cc1	none
COc1ccc(/C=C(\C#N)C(=O)OCC(=O)Nc2ccc(-c3nc4ccc(C)cc4s3)cc2)cc1	Mtb FBA inh 31 | Mtb FBA confirm 119 | GDH-TPI counter-2 90
CN1CCc2c(sc3nc(SCC(N)=O)n(-c4ccccc4)c(=O)c23)C1	none
Cc1cccc(C(C)C)c1NC(=O)COC(=O)COc1ccc2c(C)cc(=O)oc2c1	Mtb FBA inh 30 | Mtb FBA confirm inactive | GDH-TPI counter-2 inactive
N#CC(C(=O)CCN1C(=O)C2CC=CCC2C1=O)c1nc2ccccc2[nH]1 (configuration not stated)	Mtb FBA inh 47.3 (no result: RecA splice inh) | Mtb FBA confirm inactive | GDH-TPI counter-2 19.9
CCOC(=O)C1CCN(C(=O)COc2ccc3c(C)cc(=O)oc3c2)CC1	Mtb FBA inh 34.9 | Mtb FBA confirm 148.0 | GDH-TPI counter-2 135.8
CN(C(=O)C(C)(C)C)[C@H]1C[C@H]2c3[nH]c4ccccc4c3CCN2C(=O)[C@H]1CO	Mtb FBA inh 79 (no result: Mtb betalactam, RecA splice inh, Rv3671c protease, UGM FP inh) | Mtb FBA confirm active | GDH-TPI counter-2 active
CCN(CC)CCNC(=O)c1ccccc1N	Mtb FBA inh 59.9 | Mtb FBA confirm 140.2 | GDH-TPI counter-2 121.1
CC(C)CN(C(=O)COc1ccc2ccc(=O)oc2c1)C1CCS(=O)(=O)C1 (configuration not stated)	none
O=C(Cc1cc(=O)oc2cc(O)ccc12)N[C@@H](Cc1c[nH]c2ccccc12)C(=O)O	Mtb FBA inh 37.1 | Mtb FBA confirm active | GDH-TPI counter-2 160.9
Cc1cc(=O)oc2c(O)c(O)ccc12	none (no result: Mtb betalactam, RecA splice inh, Rv3671c protease, UGM FP inh)
CC1Sc2ccc(S(=O)(=O)N3CCC(C(=O)NCc4ccccc4)CC3)cc2NC1=O (configuration not stated)	none
COc1ccc(-c2cc3nc4ccccc4n3c(N)c2C#N)cc1	Mtb FBA inh 41 | Mtb FBA confirm active | GDH-TPI counter-2 active
COc1ccc(C(C)=O)cc1CSCc1cc(C(C)=O)ccc1OC	none
CC1CCN(C(=O)c2cc(S(=O)(=O)N3CCOCC3)ccc2N2CCCC2)CC1	none (no result: RecA splice inh)
CC(=O)NC(c1cccs1)c1cc(Cl)c2ccccc2c1O (configuration not stated)	Mtb FBA inh 36 (no result: RecA splice inh) | Mtb FBA confirm 84 | GDH-TPI counter-2 58
O=C(OCC(=O)N1CCN(c2ccccc2)CC1)c1ccccc1NCCO	Mtb FBA inh 100 | Mtb FBA confirm active | GDH-TPI counter-2 active
CCOc1ccc(-c2nc(C#N)c(N3CCN(Cc4ccccc4)CC3)o2)cc1	none
COc1ccc(NC(=O)CCCc2ccccc2)c(OC)c1	none
CCCc1cc(=O)n2[nH]c(C)c(-c3ccccc3)c2n1	Mtb FBA inh 27 | Mtb FBA confirm inactive | GDH-TPI counter-2 inactive
CC(C)(C)n1nnnc1CN(Cc1ccco1)Cc1cc2cc3c(cc2[nH]c1=O)OCO3	Mtb FBA inh 46 | Mtb FBA confirm inactive | GDH-TPI counter-2 inactive
Cc1ccc(N(C)S(=O)(=O)c2cccc(C(=O)OCC(=O)N3CCCC(C)C3)c2)cc1 (configuration not stated)	none (no result: RecA splice inh)
OCCCNc1ncnc2oc(-c3ccccc3)c(-c3ccccc3)c12	Mtb FBA inh 89 (no result: Rv3671c protease) | Mtb FBA confirm 98 | GDH-TPI counter-2 79
CCCC1Cc2nc(N3CCCCC3)c(C#N)cc2CO1 (configuration not stated)	none
CN(CC(=O)Nc1c(Cl)cccc1Cl)CC(=O)N(C)C1(C#N)CCCCC1	none (no result: RecA splice inh)
CC(C)CCNC(=O)C1CCN(S(=O)(=O)c2ccc3c(c2)CCC(=O)N3)CC1	none (no result: RecA splice inh)
CCCn1nc2cc(C(=O)NCCc3ccc(C)cc3)ccc2c1OCC	Mtb FBA inh 55 | Mtb FBA confirm 64 | GDH-TPI counter-2 67
